Assay [1] concerns the target T1, Methionyl-tRNA synthetase, putative (Leishmania donovani (strain BPK282A1)) (UniProt E9BF75).
T1 sequence (whole entry): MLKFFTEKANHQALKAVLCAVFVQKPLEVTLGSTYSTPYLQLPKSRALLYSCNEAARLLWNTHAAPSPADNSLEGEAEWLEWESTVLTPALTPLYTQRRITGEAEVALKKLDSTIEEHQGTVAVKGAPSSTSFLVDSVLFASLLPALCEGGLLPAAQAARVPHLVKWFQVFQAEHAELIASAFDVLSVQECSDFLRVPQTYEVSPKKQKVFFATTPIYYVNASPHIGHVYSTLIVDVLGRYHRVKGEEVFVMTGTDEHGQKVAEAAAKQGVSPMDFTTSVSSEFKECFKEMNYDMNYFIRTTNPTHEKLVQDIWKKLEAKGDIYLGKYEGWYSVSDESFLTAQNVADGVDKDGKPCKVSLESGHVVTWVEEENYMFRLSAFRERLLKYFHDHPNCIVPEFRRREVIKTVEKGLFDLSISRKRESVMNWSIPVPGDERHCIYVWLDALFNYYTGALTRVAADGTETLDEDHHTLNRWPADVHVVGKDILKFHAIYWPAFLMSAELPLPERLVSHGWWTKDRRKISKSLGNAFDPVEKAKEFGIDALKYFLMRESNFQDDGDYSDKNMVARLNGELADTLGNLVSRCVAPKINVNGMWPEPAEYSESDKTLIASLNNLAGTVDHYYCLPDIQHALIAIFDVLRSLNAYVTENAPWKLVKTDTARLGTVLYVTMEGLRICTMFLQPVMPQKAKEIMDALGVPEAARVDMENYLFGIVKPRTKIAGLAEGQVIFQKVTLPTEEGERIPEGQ
Description: Leishmania donovani Methionine tRNA synthetase (LdMetRS):v7. Dose response assay. The class given is functional. More on the design: conc 80 nM, time 150 minutes.

In assay [2] the target is Protein translocase subunit SecA (Escherichia coli (strain K12)) (UniProt P10408). Put plainly: Assay to Identify E. coli SecA ATPase Inhibitors. The class given is functional. More on the design: scale not given: direction of the effect not stated beside the values. The settings on record: 30 µM.
The target of assay [3] is T2, Ubiquitin-activating enzyme e1, putative (Leishmania donovani (strain BPK282A1)) (UniProt E9BSI1).
T2 sequence (whole entry): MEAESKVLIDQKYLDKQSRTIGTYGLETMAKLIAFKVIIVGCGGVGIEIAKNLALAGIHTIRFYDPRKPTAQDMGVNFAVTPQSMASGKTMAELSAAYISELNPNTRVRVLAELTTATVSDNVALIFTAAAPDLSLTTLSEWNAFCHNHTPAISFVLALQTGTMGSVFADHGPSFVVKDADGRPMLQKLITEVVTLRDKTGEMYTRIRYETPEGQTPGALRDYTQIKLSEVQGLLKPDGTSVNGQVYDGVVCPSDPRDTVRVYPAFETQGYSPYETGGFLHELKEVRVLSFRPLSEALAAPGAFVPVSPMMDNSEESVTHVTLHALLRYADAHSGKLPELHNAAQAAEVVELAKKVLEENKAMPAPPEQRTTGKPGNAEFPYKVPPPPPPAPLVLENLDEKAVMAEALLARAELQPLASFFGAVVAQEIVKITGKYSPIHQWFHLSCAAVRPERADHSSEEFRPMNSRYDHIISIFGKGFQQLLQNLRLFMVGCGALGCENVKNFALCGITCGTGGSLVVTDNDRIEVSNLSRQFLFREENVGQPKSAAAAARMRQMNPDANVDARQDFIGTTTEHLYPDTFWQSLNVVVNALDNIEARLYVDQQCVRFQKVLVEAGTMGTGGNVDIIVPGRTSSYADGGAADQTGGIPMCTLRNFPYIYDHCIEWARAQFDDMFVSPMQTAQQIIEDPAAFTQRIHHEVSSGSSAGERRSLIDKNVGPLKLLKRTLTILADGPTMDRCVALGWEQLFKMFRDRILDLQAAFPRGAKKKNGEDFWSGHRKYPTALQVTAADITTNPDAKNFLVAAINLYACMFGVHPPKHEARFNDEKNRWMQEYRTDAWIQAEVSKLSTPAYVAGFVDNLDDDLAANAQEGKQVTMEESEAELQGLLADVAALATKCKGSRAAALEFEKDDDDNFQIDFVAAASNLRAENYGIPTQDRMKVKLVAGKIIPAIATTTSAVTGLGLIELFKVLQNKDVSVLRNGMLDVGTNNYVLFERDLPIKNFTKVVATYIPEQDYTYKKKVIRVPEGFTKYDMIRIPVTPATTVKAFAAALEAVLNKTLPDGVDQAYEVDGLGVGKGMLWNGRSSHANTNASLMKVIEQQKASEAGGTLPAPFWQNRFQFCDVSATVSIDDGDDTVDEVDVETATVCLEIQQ
Put plainly: Leishmania donovani Ubiquitin Activating Enzyme (LdE1). More on the design: scale not given: direction of the effect not stated beside the values. The conditions noted are these: 30 µM. The class given is functional.

In assay [4] the target is Sialic acid-binding Ig-like lectin 9 (Homo sapiens) (UniProt Q9Y336). Description: Hs-Siglec9 ALPHAscreen SOP 20170721. The conditions noted are these: 10 µM. More on the design: scale not given: direction of the effect not stated beside the values.
Another assay relates to Trypanosoma cruzi. Put plainly: Trypanosoma cruzi phosphomannomutase and mannose-1-phosphate guanylyltransferase assay. The class given is functional. More on the design: scale not given: direction of the effect not stated beside the values. The conditions noted are these: 10 µM.
Assay [5] concerns the target T3, Arginase-2, mitochondrial (Homo sapiens) (UniProt P78540).
T3 sequence (whole entry): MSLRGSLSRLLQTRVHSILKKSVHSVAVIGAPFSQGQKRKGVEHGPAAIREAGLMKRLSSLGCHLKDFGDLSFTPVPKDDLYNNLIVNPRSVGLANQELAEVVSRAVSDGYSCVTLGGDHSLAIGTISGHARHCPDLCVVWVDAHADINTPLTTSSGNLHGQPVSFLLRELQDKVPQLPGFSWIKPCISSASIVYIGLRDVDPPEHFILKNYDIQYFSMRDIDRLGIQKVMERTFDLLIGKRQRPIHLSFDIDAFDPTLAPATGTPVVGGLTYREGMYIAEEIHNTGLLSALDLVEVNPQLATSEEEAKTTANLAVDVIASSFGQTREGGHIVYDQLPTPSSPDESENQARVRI
Put plainly: in vitro enzyme assay to detect the production of urea directly proportional to the activity of Arginase II. The class given is functional. More on the design: scale not given: in the data most compounds retested in dose-response had high values. The settings on record: 33.3 µM.

Assay [6] addresses T4, Proteasome subunit beta (Trypanosoma cruzi) (UniProt O96673).
T4 sequence (whole entry): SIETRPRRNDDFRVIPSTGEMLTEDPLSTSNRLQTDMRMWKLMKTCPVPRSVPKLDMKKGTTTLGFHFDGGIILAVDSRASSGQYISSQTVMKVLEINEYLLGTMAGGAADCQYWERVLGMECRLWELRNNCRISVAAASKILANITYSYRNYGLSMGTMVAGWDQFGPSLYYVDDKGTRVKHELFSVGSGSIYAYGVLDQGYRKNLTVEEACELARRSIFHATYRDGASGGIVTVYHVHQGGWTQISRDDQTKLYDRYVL
Description: Trypanosoma cruzi proteasome chymotrypsin-like activity (TcProtChymo) assay. The class given is functional. The settings on record: 9.37 µM. More on the design: scale not given: in the data most compounds retested in dose-response had high values.

The species entered for another assay is Homo sapiens. Put plainly: To identify inhibition of the IFN signalling (Jak-Stat) pathway via expression of an eGFP reporter gene under the control of an IFN-stimulated response element (ISRE) containing MxA promoter. The class given is functional. More on the design: scale not given: direction of the effect not stated beside the values. The conditions noted are these: 30 µM.

Assay [7] concerns the target T5, Tyrosyl-tRNA synthetase, putative (Trypanosoma cruzi (strain CL Brener)) (UniProt Q4DSP6).
T5 sequence (whole entry): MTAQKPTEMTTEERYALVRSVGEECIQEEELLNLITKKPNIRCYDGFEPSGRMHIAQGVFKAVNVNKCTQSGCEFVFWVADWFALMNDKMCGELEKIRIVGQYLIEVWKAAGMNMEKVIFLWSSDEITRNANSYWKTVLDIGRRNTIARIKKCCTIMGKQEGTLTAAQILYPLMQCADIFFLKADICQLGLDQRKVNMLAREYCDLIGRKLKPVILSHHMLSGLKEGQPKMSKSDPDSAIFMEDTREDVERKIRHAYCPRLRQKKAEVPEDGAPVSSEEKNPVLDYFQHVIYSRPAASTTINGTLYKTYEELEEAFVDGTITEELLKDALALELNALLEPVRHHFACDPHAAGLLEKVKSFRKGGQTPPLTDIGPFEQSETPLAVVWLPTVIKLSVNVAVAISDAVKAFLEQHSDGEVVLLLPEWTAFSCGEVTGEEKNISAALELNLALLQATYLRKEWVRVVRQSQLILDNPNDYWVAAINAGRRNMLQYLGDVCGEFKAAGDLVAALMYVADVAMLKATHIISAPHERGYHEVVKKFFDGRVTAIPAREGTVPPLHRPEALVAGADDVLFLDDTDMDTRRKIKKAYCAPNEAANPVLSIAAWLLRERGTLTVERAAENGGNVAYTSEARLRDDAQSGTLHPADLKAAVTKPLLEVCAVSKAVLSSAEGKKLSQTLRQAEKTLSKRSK
Put plainly: Trypanosoma cruzi tyrosyl tRNA synthetase (TcYRS) _High Tyrosine SOP. The class given is functional. More on the design: scale not given: in the data most compounds retested in dose-response had high values. The settings on record: 30 µM.

Assay [8] addresses T5, Tyrosyl-tRNA synthetase, putative (Trypanosoma cruzi (strain CL Brener)). Put plainly: Trypanosoma cruzi tyrosyl tRNA synthetase (TcYRS) SOP. The class given is functional. More on the design: scale not given: direction of the effect not stated beside the values. The settings on record: 30 µM.
The target in assay [9] is Chromo domain-containing protein 1 (Saccharomyces cerevisiae (strain ATCC 204508 / S288c) (Baker's yeast)) (UniProt P32657). Description: ScCHD-1 Enzyme Inhibition Assay. The class given is functional. More on the design: scale not given: in the data most compounds retested in dose-response had high values. The settings on record: 30 µM.
The target in assay [10] is AMP-activated protein kinase, AMPK (Homo sapiens) (UniProt P54646+O43741+P54619+Q9UGJ0+Q9Y478+Q13131+Q9UGI9). Description: AMP-dependent Kinase enzyme assay. An in vitro enzyme assay that detects ADP turnover that is directly proportional to AMPK activity. This uses naive AMPK that is activated during the assay with MK-8722. The class given is functional. The conditions noted are these: 30 µM. More on the design: scale not given: direction of the effect not stated beside the values.

For some assays here: Results with a measured potency or affinity are listed apart.

Chain of Protein translocase subunit SecA (Escherichia coli (strain K12)) (P10408 whole entry): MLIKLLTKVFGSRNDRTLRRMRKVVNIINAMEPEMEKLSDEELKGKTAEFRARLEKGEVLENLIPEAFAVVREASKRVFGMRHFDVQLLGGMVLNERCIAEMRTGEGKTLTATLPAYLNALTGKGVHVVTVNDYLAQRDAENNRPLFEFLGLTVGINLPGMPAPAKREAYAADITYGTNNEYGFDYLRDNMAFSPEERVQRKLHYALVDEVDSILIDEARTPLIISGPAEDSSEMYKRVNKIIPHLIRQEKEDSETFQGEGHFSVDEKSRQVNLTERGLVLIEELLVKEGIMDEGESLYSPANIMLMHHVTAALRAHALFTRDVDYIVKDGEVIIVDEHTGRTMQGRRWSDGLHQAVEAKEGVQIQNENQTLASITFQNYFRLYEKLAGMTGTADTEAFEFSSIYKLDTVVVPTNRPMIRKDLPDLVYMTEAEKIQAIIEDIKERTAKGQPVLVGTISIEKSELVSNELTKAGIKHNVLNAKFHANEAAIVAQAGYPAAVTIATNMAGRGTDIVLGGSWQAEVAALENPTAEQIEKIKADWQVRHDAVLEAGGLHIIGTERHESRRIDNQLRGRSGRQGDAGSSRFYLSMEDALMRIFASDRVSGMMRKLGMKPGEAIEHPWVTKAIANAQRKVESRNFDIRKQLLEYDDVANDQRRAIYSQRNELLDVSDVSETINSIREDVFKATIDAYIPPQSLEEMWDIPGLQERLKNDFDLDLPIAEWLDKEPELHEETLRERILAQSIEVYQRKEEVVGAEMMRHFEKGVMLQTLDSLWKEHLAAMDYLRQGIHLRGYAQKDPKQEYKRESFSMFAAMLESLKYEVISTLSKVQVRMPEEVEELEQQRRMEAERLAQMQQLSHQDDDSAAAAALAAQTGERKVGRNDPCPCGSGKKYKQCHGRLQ
Chain of Chromo domain-containing protein 1 (Saccharomyces cerevisiae (strain ATCC 204508 / S288c) (Baker's yeast)) (P32657 whole entry, the tested form may be a part): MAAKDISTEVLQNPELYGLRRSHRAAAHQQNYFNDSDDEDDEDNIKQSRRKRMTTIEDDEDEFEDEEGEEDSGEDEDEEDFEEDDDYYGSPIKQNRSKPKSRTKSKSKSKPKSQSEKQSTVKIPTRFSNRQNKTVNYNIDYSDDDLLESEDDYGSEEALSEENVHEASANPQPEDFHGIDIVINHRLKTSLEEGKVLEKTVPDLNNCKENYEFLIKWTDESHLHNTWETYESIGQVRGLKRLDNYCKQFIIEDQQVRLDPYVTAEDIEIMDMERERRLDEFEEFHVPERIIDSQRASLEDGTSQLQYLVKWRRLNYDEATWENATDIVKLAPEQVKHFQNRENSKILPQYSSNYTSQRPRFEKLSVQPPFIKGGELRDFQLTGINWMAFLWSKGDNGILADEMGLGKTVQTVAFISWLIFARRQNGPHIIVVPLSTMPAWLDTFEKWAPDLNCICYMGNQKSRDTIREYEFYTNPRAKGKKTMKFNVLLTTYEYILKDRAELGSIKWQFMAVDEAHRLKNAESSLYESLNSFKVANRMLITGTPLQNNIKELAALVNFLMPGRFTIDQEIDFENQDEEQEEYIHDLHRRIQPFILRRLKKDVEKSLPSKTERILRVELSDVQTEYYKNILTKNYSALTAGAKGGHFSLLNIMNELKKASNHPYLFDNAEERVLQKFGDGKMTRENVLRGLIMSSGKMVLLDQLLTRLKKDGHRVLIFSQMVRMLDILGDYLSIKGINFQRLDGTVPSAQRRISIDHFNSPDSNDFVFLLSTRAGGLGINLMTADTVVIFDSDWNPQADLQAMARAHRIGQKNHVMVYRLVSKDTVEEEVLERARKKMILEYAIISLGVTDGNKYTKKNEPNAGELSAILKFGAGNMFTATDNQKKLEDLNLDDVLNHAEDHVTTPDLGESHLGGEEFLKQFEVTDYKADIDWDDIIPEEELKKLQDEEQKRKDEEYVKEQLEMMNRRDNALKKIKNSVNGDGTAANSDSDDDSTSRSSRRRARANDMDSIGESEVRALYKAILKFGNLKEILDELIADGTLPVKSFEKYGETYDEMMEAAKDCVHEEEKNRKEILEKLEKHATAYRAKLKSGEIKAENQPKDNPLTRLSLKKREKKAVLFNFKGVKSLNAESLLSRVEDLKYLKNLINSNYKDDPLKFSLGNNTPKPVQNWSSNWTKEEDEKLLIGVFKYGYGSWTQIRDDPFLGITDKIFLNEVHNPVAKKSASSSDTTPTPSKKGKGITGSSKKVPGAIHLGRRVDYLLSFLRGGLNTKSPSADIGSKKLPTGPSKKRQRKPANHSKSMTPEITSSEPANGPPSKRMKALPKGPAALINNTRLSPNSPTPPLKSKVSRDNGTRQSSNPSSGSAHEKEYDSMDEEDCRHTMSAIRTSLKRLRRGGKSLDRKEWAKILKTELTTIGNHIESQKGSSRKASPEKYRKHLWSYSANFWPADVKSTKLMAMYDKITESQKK
Chain of Sialic acid-binding Ig-like lectin 9 (Homo sapiens) (Q9Y336 whole entry): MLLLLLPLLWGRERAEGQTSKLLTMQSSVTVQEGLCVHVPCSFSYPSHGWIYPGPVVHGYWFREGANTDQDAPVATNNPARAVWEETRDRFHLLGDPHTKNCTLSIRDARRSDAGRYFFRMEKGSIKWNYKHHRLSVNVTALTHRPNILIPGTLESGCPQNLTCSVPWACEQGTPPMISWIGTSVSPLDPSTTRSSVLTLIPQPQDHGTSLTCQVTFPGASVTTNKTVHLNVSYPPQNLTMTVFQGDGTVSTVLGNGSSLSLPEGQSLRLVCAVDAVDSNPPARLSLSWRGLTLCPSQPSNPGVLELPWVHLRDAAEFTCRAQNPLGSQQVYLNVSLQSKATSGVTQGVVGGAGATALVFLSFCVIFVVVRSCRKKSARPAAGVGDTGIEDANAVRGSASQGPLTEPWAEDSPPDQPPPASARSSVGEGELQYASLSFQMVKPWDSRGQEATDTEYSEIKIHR

In the case of `COc1ccccc1C1(CNc2nnc(C)c(C)c2C#N)CCCC1`, the PXC50 is 4.21 in assay [1] (BOTTOM 3.334115973, HILLSLOPE 1.087838863, MAX_EFFECT 53.16698656, TOP 83.15988554); less than 4 in [1] (MAX_EFFECT 37.68115942); less than 4 in assay [1] (MAX_EFFECT 40.13605442); less than 4 in [1] (MAX_EFFECT 44.81658692); less than 4 in assay [1] (MAX_EFFECT 49.91243433).
As to `CC(C)C[C@H](N)COc1cccc(F)c1Oc1ccc(Cl)cc1`, the PXC50 amounted to 4.39 in assay [1] (BOTTOM 2.189725924, HILLSLOPE 1.340429131, MAX_EFFECT 78.50287908, TOP 100.0); 4.34 in assay [1] (BOTTOM 6.665693755, HILLSLOPE 1.000390525, MAX_EFFECT 63.08724832, TOP 89.83359252); 4.4 in [1] (BOTTOM 8.555350196, HILLSLOPE 1.300138335, MAX_EFFECT 82.32235702, TOP 100.0); 4.36 in assay [1] (BOTTOM 9.084234051, HILLSLOPE 1.282962904, MAX_EFFECT 79.16666667, TOP 100.0); 4.18 in assay [1] (BOTTOM -2.40342641, HILLSLOPE 1.582156808, MAX_EFFECT 66.8261563, TOP 100.0).
For `CN(CC1CC1)c1ccc2ccc(C(=O)NCCN3CCOCC3)cn12`, the PXC50 in assay [1] (BOTTOM -1.512370452, HILLSLOPE 1.01203919, MAX_EFFECT 54.40140845, TOP 92.97919978) was 4.18; in assay [1] (BOTTOM -1.802135636, HILLSLOPE 1.091019119, MAX_EFFECT 56.05700713, TOP 88.72898538) it was 4.23. Moreover, the Percent Effect in [2] was 0.0454%; in [3] it was 6.49%; in [4] it was -2.21%; in the assay on Trypanosoma cruzi, 2.06%; in [5] it was 2.28%; in assay [6] it was 0.944%. Besides, the Percent Effect in the assay filed under Homo sapiens was 29.3%; in assay [7], 34.8%; in [8], 15%; in assay [9], -2.15%.
On to `FC1(F)CCN(Cc2cccnc2)CC12CCN(c1ccccn1)C2` (stereo not given), for which the PXC50 in assay [1] (MAX_EFFECT 12.14788732) and in [1] (MAX_EFFECT 12.35154394) was less than 4 each time. In addition, the Percent Effect in [2] is -2.18%; in [3] it was 16.2%; in assay [10], 5.61%; in assay [4], -2.07%; in the assay with Trypanosoma cruzi, -4.99%; in [5], 17.5%. Moreover, the Percent Effect was 21.4% in [6]; 33.7% in the assay filed under Homo sapiens; 1.08% in [7]; 12.8% in [8]; -3.06% in [9].

For the origin of these results see ChEMBL document CHEMBL3988442, “University of Dundee, Small-Polar-MMV Screening Library” (2021).
